Results filed as inconclusive are left out. Activity calls are given as the source filed them. Unless noted, calls come from the whole dose curve; as a rule, active = well fitted curve in the direction sought with a large enough effect in the repeat runs; inconclusive = weak or mixed curves; inactive = no such curve, though single readings can be large; an effect the other way counts as inactive or inconclusive.
Experiments:
[1] = qHTS assay to identify small molecule antagonists of the estrogen related receptor (ERR) signaling pathway from Tox21 library - cell viability counter screen (AID 1224834); note: nearly all actives have a fitted effect of over 30% in size
Outline: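 CellTiter-Fluor fluorescence measured; ERR cells; 17.5 h compound incubation at 37 C; 30 min reagent step.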

[2] = molecular target: Luciferin 4-monooxygenase (Photinus pyralis) (UniProt P08659); assay: qHTS assay to identify small molecule inhibitors of firefly luciferase (AID 1224835); note: nearly all actives have a fitted effect of over 25% in size
Outline: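 Inhibition of purified Photinus luciferase is measured by luminescence. Substrate levels (D-luciferin, ATP) sit at their KM values. Each compound is tested in a concentration series.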

[3] = qHTS assay to identify small molecule agonists of the constitutive androstane receptor (CAR) signaling pathway - cell viability counter screen (AID 1224836); note: nearly all actives have a fitted effect of over 45% in size
Outline: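 Double-stable HepG2 hepatoma cells (hCAR plus CYP2B6-2.2kb) are treated for 23 h at 37 C with test compounds in 15-point concentration series. PK11195 at 0.75 uM final is co-added. Cell viability is quantified by CellTiter-Fluor.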

[4] = qHTS assay to identify small molecule antagonists of the constitutive androstane receptor (CAR) signaling pathway - cell viability counter screen (AID 1224837); note: nearly all actives have a fitted effect of over 45% in size
Outline: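 Using CellTiter-Fluor, viability is scored in HepG2 cells stably carrying hCAR and a 2.2kb CYP2B6 reporter after 23 hr compound exposure across 15 concentrations, with CITCO present at 50 nM.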

[5] = molecular target: Nuclear receptor subfamily 1 group I member 3 (Homo sapiens) (UniProt Q14994); assay: qHTS assay to identify small molecule antagonists of the constitutive androstane receptor (CAR) signaling pathway (AID 1224838);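 note: HepG2 cells stably expressing hCAR with CYP2B6 luciferase reporter stimulated by CITCO; nearly all actives have a fitted effect of over 40% in size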
Outline: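 Reporter luminescence was quantified after 24 h exposure of hCAR/CYP2B6-2.2kb double-stable HepG2 cells to compounds at 15 concentrations in the presence of 50 nM CITCO final.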

[6] = molecular target: Nuclear receptor subfamily 1 group I member 3 (Homo sapiens) (UniProt Q14994); assay: qHTS assay to identify small molecule agonists of the constitutive androstane receptor (CAR) signaling pathway (AID 1224839);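 note: HepG2 cells stably carrying human CAR and a CYP2B6 luciferase reporter; nearly all actives have a fitted effect of over 15% in size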
Outline: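 Readout: firefly luciferase luminescence via ONE-Glo. System: HepG2 double-stable for hCAR and CYP2B6-2.2kb. Conditions: 15-point compound titration, PK11195 at 0.75 uM final, 24 h incubation.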

[7] = qHTS assay to identify small molecule antagonists of the estrogen related receptor signaling pathway with the pleiotropic PPARgamma coactivator (PGC) from Tox21 10K library - cell viability counter screen (AID 1224840; active = well fitted cell-killing curve with a large enough effect in the repeat runs, not every such curve was filed as active; note: nearly all actives have a fitted effect of over 40% in size)
Outline: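 Here the PGC/ERR cells serve as a cytotoxicity control: they are exposed to compounds for 17.5 hours at 37 C, and live-cell signal is quantified using CellTiter-Fluor fluorescence.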

[8] = qHTS assay to identify small molecule antagonists of the estrogen related receptor signaling pathway with the pleiotropic PPARgamma coactivator (PGC) from Tox21 10K library (AID 1224841; call rule not given here; note: actives are mostly falling curves and most rising ones were filed inactive; nearly all actives have a fitted effect of over 50% in size)
Outline: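 Each well held 2,000 PGC/ERR cells, pre-incubated six hours (37 C, 5% CO2). Test substances in DMSO were added by pin tool and left for 18 h at 37 C before luciferase detection by One-Glo.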

[9] = molecular target: Thyrotropin receptor (Homo sapiens) (UniProt P16473); assay: qHTS assay to identify small molecule agonists of the thyroid stimulating hormone receptor (TSHR) signaling pathway (AID 1224843; calls by dose curve; note: nearly all actives have a fitted effect of over 45% in size)
Outline: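 HEK293 cells stably bearing the thyrotropin receptor were plated at 800 cells/well and challenged with compound (30 min, RT). Accumulated cAMP was quantified via cAMP-d2 competing for cryptate-tagged antibody.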

[10] = qHTS assay to identify small molecule agonists of the hypoxia (HIF-1) signaling pathway - cell viability counter screen (AID 1224844; calls by dose curve; note: nearly all actives have a fitted effect of over 50% in size)
Outline: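 Multiplexed with the HRE beta-lactamase assay, this viability read used CellTiter-Glo luminescence (30 min, RT) on HRE-bla ME-180 cells treated 17 hrs with compounds in 0.5% dialyzed FBS medium.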

[11] = qHTS assay to identify small molecule agonists of H2AX (AID 1224845; active = well fitted activation curve with a large enough effect in the signal ratio in the repeat runs, not every such curve was filed as active; the % refers to the signal ratio)
Outline: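 Phospho-H2AX Ser139 measured by HTRF (ex 320 nm; em 665 and 620 nm) after 24 hr antibody incubation. Compounds, 15 concentrations, 0.76% DMSO, were applied to CHO-K1 cells for 3hr at 37C before lysis.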

[12] = qHTS assay to identify small molecule agonists of the hypoxia (HIF-1) signaling pathway (AID 1224846; active = well fitted activation curve with a large enough effect in the signal ratio in the repeat runs, not every such curve was filed as active; the % refers to the signal ratio)
Outline: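 Hypoxia-pathway activation was scored as increased beta-lactamase from an HRE-controlled reporter in ME-180 cells; plated at 2,000 cells per well with 0.5% dialyzed FBS, they were exposed 17 hrs to compounds and then given CCF4-AM.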

[13] = qHTS assay to identify small molecule antagonists of the estrogen related receptor (ERR) signaling pathway from Tox21 library (AID 1224848); note: nearly all actives have a fitted effect of over 50% in size
Outline: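 Reading was by luminescence 30 min after ONE-Glo addition. Before that, ERR cells at 2,000 per well had rested 6 h at 37 C/5% CO2 and then received pin-tooled compounds in DMSO for 18 h at 37 C.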

[14] = qHTS assay to identify small molecule agonists of the estrogen related receptor (ERR) signaling pathway from Tox21 library (AID 1224849; calls by dose curve; note: nearly all actives have a fitted effect of over 15% in size); settings: ERR reporter cell line, ONE-Glo luciferase, 18 h; at 92.4 µM (top of the series) unless noted
Outline: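 Six hours post-seeding at 37 C/5% CO2, ERR cells receive DMSO-solubilised compounds; after 18 h at 37 C, ONE-Glo reagent is applied and luminescence recorded.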

[15] = qHTS RealTime-Glo MT Cell Viability Assay in HepG2 cells - 24 hour (AID 1224867); note: nearly all actives have a fitted effect of over 50% in size
Outline: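 Tox21 10K library screened in qHTS format on HepG2 cells carrying RealTime-Glo reagents. Compounds were added after a 5 h preincubation, and the luminescent signal from continuous culture was measured repeatedly during 40 h treatment.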

[16] = qHTS RealTime-Glo MT Cell Viability Assay in HEK293 cells - 32 hour (AID 1224868)
Outline: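 Luminescence generated by NanoLuc from substrate produced by living HEK293 cells served as the viability signal. Each value reflects the reading at its stated time point during continuous 40 h compound exposure at 37 C.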

[17] = A CellTox Green Cytotoxicity Assay to monitor cytotoxicity in HEK293 cells - 0 hour (AID 1224869); note: nearly all actives have a fitted effect of over 50% in size
Outline: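 Seeding of HEK293 cells together with cytotoxicity dye preceded a 5 h incubation at 37 C/5% CO2. Test compounds in DMSO were then added and fluorescence monitored across 40 h.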

[18] = qHTS assay to identify small molecule agonists of H2AX - cell viability counter screen (AID 1224847; calls by dose curve;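 note: wild-type CHO-K1 cells; top concentration of the series differs between compounds; nearly all actives have a fitted effect of over 30% in size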)
Outline: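 For this counter screen, overnight-attached CHO-K1 cells received test compounds (15 concentrations, 0.76% DMSO final); 3 hr later at 37C, CellTiter-Glo reagent was added and luminescence recorded after 30 min at room temperature.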

[19] = qHTS assay to identify small molecule agonists of the estrogen related receptor signaling pathway with the pleiotropic PPARgamma coactivator (PGC) from Tox21 10K library (AID 1224842); note: nearly all actives have a fitted effect of over 15% in size
Outline: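 Luminescence from One-Glo (30 min, room temperature) measured after PGC/ERR cells had 18 h at 37 C with pinned compound (23 nL in DMSO). Cells had been seeded at 2,000 per well and pre-incubated 6 h.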
% is set by controls: 0 for no effect and ±100 for the full control effect.

Chain of Thyrotropin receptor (Homo sapiens) (P16473 whole entry, looked up): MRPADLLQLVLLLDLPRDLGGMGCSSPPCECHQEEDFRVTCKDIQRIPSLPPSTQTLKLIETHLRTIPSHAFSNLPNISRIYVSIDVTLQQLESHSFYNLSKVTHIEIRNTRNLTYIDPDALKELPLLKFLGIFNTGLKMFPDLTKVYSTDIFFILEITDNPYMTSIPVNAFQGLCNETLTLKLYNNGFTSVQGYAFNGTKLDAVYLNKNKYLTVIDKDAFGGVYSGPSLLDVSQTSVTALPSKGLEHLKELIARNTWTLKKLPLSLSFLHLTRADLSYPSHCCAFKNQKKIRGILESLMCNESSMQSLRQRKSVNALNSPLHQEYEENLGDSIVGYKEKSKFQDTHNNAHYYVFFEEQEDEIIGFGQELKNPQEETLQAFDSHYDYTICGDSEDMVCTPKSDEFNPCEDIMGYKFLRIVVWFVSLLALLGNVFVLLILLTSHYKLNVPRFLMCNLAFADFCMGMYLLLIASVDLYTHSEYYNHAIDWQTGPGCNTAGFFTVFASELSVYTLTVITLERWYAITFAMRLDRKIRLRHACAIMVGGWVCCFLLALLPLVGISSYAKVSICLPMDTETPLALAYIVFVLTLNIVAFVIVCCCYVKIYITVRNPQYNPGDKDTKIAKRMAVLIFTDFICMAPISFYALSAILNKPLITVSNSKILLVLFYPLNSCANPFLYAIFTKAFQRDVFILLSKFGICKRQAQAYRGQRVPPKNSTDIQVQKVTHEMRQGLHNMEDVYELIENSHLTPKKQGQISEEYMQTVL
Chain of Nuclear receptor subfamily 1 group I member 3 (Homo sapiens) (Q14994 whole entry, looked up): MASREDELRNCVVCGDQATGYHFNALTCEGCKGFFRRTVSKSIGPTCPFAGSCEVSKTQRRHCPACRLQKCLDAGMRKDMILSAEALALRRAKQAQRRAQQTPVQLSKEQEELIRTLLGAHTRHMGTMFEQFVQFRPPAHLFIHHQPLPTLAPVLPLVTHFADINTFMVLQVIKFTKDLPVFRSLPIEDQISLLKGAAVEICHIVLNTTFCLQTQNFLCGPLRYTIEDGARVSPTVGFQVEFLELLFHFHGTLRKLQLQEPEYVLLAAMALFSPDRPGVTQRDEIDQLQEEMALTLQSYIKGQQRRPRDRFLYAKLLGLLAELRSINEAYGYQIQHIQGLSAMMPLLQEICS
Chain of Luciferin 4-monooxygenase (Photinus pyralis) (P08659 whole entry, looked up): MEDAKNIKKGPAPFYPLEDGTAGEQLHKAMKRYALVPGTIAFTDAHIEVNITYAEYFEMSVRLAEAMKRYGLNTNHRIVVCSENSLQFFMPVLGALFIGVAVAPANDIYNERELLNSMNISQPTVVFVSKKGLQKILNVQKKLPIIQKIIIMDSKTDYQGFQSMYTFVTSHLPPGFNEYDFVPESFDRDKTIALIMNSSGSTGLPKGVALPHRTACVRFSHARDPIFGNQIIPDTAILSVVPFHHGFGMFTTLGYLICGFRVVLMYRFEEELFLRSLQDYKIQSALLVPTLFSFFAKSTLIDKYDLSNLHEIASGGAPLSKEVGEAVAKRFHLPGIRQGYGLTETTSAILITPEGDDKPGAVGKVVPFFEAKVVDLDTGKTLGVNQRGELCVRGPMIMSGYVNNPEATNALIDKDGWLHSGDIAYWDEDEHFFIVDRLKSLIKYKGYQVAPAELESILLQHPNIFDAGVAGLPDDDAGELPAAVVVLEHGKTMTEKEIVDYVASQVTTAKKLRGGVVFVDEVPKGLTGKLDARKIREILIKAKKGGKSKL

COC(C)(C)CCCC(C)CC=O (stereo not given)
inactive: Potency [1] | Potency [2] | Potency [3] | Potency [4] | Potency [5] | Potency [6] | Potency [7] | Potency [8] | Potency [9] | Potency [10] | outcome [11] | outcome [12] | Potency [13] | activity change, positive = activation [14] 8.65% | Potency [15] | Potency [16] | Potency [17]

c1cnc(N2CCN(Cc3ccc4c(c3)OCO4)CC2)nc1
inactive: Potency [1] | Potency [2] | Potency [3] | Potency [4] | Potency [5] | Potency [6] | Potency [7] | Potency [9] | Potency [10] | outcome [11] | Potency [18] | Potency [15] | Potency [16] | Potency [17]

Nc1nc2c(ncn2COC(CO)CO)c(=O)[nH]1
inactive: Potency [1] | Potency [2] | Potency [3] | Potency [4] | Potency [5] | Potency [6] | Potency [7] | Potency [9] | Potency [10] | outcome [11] | Potency [18] | Potency [17]

NS(=O)(=O)c1cc2c(cc1Cl)NC(C1CC3C=CC1C3)NS2(=O)=O (stereo not given)
inactive: Potency [1] | Potency [2] | Potency [3] | Potency [4] | Potency [5] | Potency [6] | Potency [7] | Potency [10] | outcome [11] | Potency [18] | Potency [15] | Potency [16] | Potency [17]

CC(C)CCCC(C)N (stereo not given)
inactive: Potency [1] | Potency [2] | Potency [3] | Potency [4] | Potency [5] | Potency [6] | Potency [7] | Potency [8] | Potency [9] | Potency [10] | outcome [11] | outcome [12] | Potency [18] | Potency [15] | Potency [16] | Potency [17]

CN1C(=O)N(C)C(O)C1O (stereo not given)
inactive: Potency [1] | Potency [2] | Potency [3] | Potency [5] | Potency [6] | Potency [7] | Potency [8] | outcome [19] | Potency [9] | Potency [10] | outcome [11] | outcome [12] | Potency [18] | Potency [13] | activity change, positive = activation [14] 0.239% | Potency [15] | Potency [16] | Potency [17]

CCN1CCC[C@H]1CNC(=O)c1c(O)c(Cl)cc(Cl)c1OC
inactive: Potency [1] | Potency [2] | Potency [3] | Potency [4] | Potency [5] | Potency [6] | Potency [7] | Potency [9] | Potency [10] | outcome [11] | Potency [18] | Potency [15] | Potency [16] | Potency [17]

CC(C(=O)O)c1ccc(CC2CCCC2=O)cc1 (stereo not given)
inactive: Potency [1] | Potency [2] | Potency [3] | Potency [4] | Potency [5] | Potency [6] | Potency [7] | Potency [9] | Potency [10] | outcome [11] | Potency [18] | Potency [15] | Potency [16] | Potency [17]

Cc1ccc(C#N)cc1
inactive: Potency [1] | Potency [2] | Potency [3] | Potency [5] | Potency [6] | Potency [7] | Potency [8] | outcome [19] | Potency [9] | Potency [10] | outcome [11] | outcome [12] | Potency [18] | Potency [13] | activity change, positive = activation [14] 1.46% | Potency [15] | Potency [16] | Potency [17]

CCCN(CCC)CCc1cccc2c1CC(=O)N2
inactive: Potency [1] | Potency [2] | Potency [3] | Potency [4] | Potency [5] | Potency [6] | Potency [7] | Potency [9] | Potency [10] | outcome [11] | Potency [18] | Potency [15] | Potency [16] | Potency [17]

COc1ccccc1OCC(O)CN1CCN(CC(=O)Nc2c(C)cccc2C)CC1 (stereo not given)
inactive: Potency [1] | Potency [2] | Potency [3] | Potency [4] | Potency [5] | Potency [6] | Potency [7] | Potency [9] | Potency [10] | outcome [11] | Potency [18] | Potency [15] | Potency [16] | Potency [17]

N=C(N)c1ccccc1
inactive: Potency [1] | Potency [2] | Potency [3] | Potency [4] | Potency [5] | Potency [6] | Potency [7] | Potency [9] | Potency [10] | outcome [11] | Potency [18] | Potency [15] | Potency [17]

ClC(Cl)(Br)Br
inactive: Potency [1] | Potency [2] | Potency [3] | Potency [5] | Potency [6] | Potency [7] | Potency [8] | outcome [19] | Potency [9] | Potency [10] | outcome [11] | outcome [12] | Potency [18] | Potency [13] | activity change, positive = activation [14] 1.45% | Potency [15] | Potency [16] | Potency [17]

COc1ccc2c(c1)CCCC2=O
inactive: Potency [1] | Potency [2] | Potency [3] | Potency [4] | Potency [5] | Potency [6] | Potency [7] | Potency [8] | Potency [10] | outcome [11] | outcome [12] | Potency [18] | activity change, positive = activation [14] 4.85% [at 42.5 µM] | Potency [15] | Potency [16] | Potency [17]

NCCCNCCSP(=O)(O)O
inactive: viability change, negative = cytotoxic [1] 2.57% [at 8.39 µM] | activity change, negative = inhibition [2] 0.729% [at 10.5 µM] | viability change, negative = cytotoxic [3] 10.5% [at 8.39 µM] | activity change, negative = cytotoxicity [4] 2.76% [at 8.39 µM] | activity, negative = inhibition [5] -1.02% [at 8.39 µM] | activation [6] -1.23% [at 8.39 µM] | viability change, negative = cytotoxic [7] 11.6% [at 8.39 µM] | activation [9] 0.0403% [at 8.39 µM] | activity change, negative = cytotoxicity [10] 6.46% [at 6.97 µM] | activation (H2AX phosphorylation) [11] -3.9% [at 14 µM] | activity change, negative = cytotoxicity [18] -5.36% [at 14 µM] | activity change, negative = cytotoxicity [15] 1.03% [at 6.97 µM] | activity change, negative = cytotoxic [16] 3.62% [at 6.97 µM] | cytotoxicity [17] -8.49% [at 6.97 µM]
